Screens: PubChem, National Center for Advancing Translational Sciences (NCATS)
The list is not random: actives were taken first. Their share in the collection is about 4.7%.
D1 antag: blocks dopamine activation of the human D1 receptor | HEK293 TREx D1 cells, calcium flux, dopamine EC80; stronger effect = lower value | activity change, negative = inhibition, % at 10 µM | 3.2% of 360,000 active | P21728 | AID 504652; in the data active means activity change below about -30%; further: on the % scale 0 is the no-effect control and ±100 the full control effect
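Cells carrying a force-coupled, tetracycline-inducible human D1 receptor report calcium flux. Each well gets a 10 s baseline, compound with 180 s monitoring, then an EC80 dopamine stimulus with a second 180 s kinetic read.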
TRHR PAM: allosterically enhances the human TRH receptor | P34981 | TRHR cells, fluo-8 calcium fluorescence, EC20 TRH enhancement | enhancement, % at 2 µM | 0.66% of 360,000 active; in the data active means enhancement above about 30%; further: 0% is about no effect
Target sequence (P34981 whole entry, looked up): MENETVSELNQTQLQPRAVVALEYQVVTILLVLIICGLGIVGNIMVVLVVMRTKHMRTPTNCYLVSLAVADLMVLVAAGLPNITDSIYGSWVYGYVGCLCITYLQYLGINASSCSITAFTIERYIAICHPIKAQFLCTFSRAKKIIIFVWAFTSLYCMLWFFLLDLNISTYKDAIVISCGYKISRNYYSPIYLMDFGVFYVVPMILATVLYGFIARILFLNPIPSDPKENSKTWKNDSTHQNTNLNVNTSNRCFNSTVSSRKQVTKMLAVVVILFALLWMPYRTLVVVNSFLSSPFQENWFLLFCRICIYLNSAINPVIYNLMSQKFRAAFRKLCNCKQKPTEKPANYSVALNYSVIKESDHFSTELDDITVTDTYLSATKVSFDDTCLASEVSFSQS
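TRHR-expressing cells loaded with fluo-8 calcium dye were read kinetically (ex 480/em 530) during compound addition, then stimulated with an EC20 of TRH (10 nM final). Enhancement of the Gq-mediated intracellular calcium response was scored.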
D1 potentiator: human D1 dopamine receptor positive modulation; P21728; HEK293 TREx D1 cells, calcium flux, dopamine EC20 potentiation; potentiation, % at 10 µM; 0.036% of 360,000 active; AID 504651; in the data active means potentiation above about 30%; further: 0% is about no effect
TRHR agonist: TRH receptor (human) agonism. TRHR cells, calcium flux fluo-8, FDSS agonist mode. activation, % at 2 µM. 0.18% of 360,000 active. AID 493084; further: 0% is about no effect
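TRHR-expressing cells, plated overnight in medium with 10% serum, were loaded with fluo-8 calcium dye at room temperature. After a 10 s baseline, library compound was pin-added and calcium release was recorded kinetically (ex 480/em 530) as agonist response.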
D1 ag: agonists of human D1 dopamine receptor. HEK293 T-REx D1 cells, calcium flux, agonist mode. activation, % at 2 µM. 1% of 360,000 active. AID 504660; further: 0% is about no effect
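Agonism was scored from calcium flux recorded over 180 s (1 read/s) after pintool compound addition, following a 10-cycle baseline. Cells were inducible force-coupled HEK293 TREx D1, plated overnight at 30 C and loaded with no-wash calcium dye.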
Active calls of the source: *; · = no result given; ! = not confirmed by another sample. Unless noted, no stated cut-off is given here; in the data, active means activation above about 30%; inactive means the rest.

SMILES	D1 antag	TRHR PAM	D1 potentiator	TRHR agonist	D1 ag
CCC(C(=O)NCc1ccccc1Cl)n1nc(C)c2sc3ccccc3c2c1=O (stereo not given)	5	0	7	-1	4
CCCCn1c(SCC(=O)NCc2ccc(C)cc2)nc2c(sc3ccccc32)c1=O	-17	-6	-3	0	-1
CN1CCN(S(=O)(=O)c2ccc(NC(=S)NC(=O)C3CCCC3)cc2)CC1	-45*	9	-6	0	0
CN(C)CCN(Cc1ccccc1)c1ccccn1	-31*!	15	-5	0	4
O=C1CCCC(NCCCCCCNC2=C([N+](=O)[O-])C(=O)CCC2)=C1[N+](=O)[O-]	-92*	5	-5	0	0
CCNCCC(CCC(C)C)c1ccc2c(c1)OCO2 (stereo not given)	5	11	-3	5	19
Cc1cccc(Cn2c(=O)n(Cc3ccc(C(=O)NC4CCN(Cc5ccccc5)CC4)cc3)c(=O)c3ccccc32)c1	0	4	0	1	1
Fc1ccc(-c2ccc(Nc3cccc(F)c3)nn2)cc1	-34*	12	-10	1	2
C=CCc1c(C)nc2c(-c3ccccc3)cnn2c1N1CCOCC1	-32*	-6	-8	-1	1
COC(=O)c1cc(=O)n(Cc2ccco2)c(=Nc2ccc(F)cc2)s1	-35*	3	-2	-2	0
COc1cccc(CN(C)C(=O)c2ccccc2SCC(=O)N2CCCC2)c1	-12	-1	-6	0	2
CCOc1ccccc1N/C(=C(/C(Cl)=C(Cl)Cl)[N+](=O)[O-])n1cncn1	-39*	-2	-11	0	1
CN(CC(=O)NCC(c1ccco1)N1CCCCC1)S(=O)(=O)c1ccc(Cl)cc1 (stereo not given)	5	10	3	2	5
BrC(=C\c1ccccc1)/C=N/N1CCN(c2ccccn2)CC1	-32*	1	-4	-1	3
Cc1cc(C)cc(NC(=O)c2cc(CN3CCCC3)on2)c1	6	6	-2	0	0
O=c1cc(-c2ccccc2)oc2ccc(O)cc12	2	26	-1	-2	0
Cc1ccc2c(c1)C1(C)C(C(C)(C)N2C=O)C1(Cl)Cl (stereo not given)	31	-4	4	-2	2
O=C(NCCC1=CCCCC1)c1ccc2c(c1)N(Cc1ccc(Cl)cc1)C(=O)c1ccccc1S2(=O)=O	4	0	0	1	3
CCCCCCC(=O)N/N=C(\C)Cc1ccccc1	-3	4	-5	0	7
O=C(c1cc(-c2ccc(F)cc2)nc2ccccc12)N1CCN(C2CCS(=O)(=O)C2)CC1 (stereo not given)	-32*	4	1	0	0
Cc1nc(-c2cccc(F)c2)sc1CCNC(=O)c1ccc(F)c(F)c1	-16	30*	-1	-1	5
O=C1C(=O)N(c2cccc(Cl)c2)C(c2ccccc2[N+](=O)[O-])/C1=C(\O)c1ccccc1 (stereo not given)	-51*	-2	-9	1	3
COc1ccccc1NC(=O)CSc1nc2ccccc2c(=O)n1C	-34*	-7	41*	-1	17
CCCCOC(=O)c1cc(Cl)c(O)c(OC)c1	-13	40*	-2	-1	3
Cc1ccc(N=C(NOCc2ccc(Cl)cc2Cl)c2nonc2N)c(C)c1	-7	-3	-6	1	9
SMILES	D1 antag	TRHR PAM	D1 potentiator	TRHR agonist	D1 ag
CC(=O)OCc1cc(=O)n2nc(C3CCCCC3)sc2n1	-6	0	-3	0	2
COc1ccc(NC(=O)CSc2nnc(-c3cccnc3)s2)cc1	8	0	-1	0	2
O=C(CCn1cncn1)N1CCCC(N2CCN(c3cccc(C(F)(F)F)c3)CC2)C1 (stereo not given)	-44*	0	-4	0	0
CCc1cccc(C)c1N=Cc1c(O)c2ccccc2oc1=O	-3	-7	-3	0	1
CCc1noc(C)c1C(=O)OCC(=O)N(C)c1c(N)n(Cc2ccccc2)c(=O)[nH]c1=O	20	8	-2	0	1
CCOC(=O)c1ccc(NC(=O)CN(Cc2ccc(C)cc2)S(=O)(=O)c2ccc(C)cc2)cc1	12	8	-2	3	10
CCc1ccc(OCC(O)CN2CCN(c3ccc(OC)cc3)CC2)cc1 (stereo not given)	-40*	6	0	0	30*
Cc1ccc(Oc2ccccc2NC(=O)CSCC(=O)Nc2cc(C)on2)cc1	0	25	0	0	24
CCCCNc1cc(C)nc(NCc2ccccc2)n1	-52*	-15	-10	15	61*
CC(=O)c1cccc(CN(C)CC2CCCN(CCc3ccccc3C)C2)c1 (stereo not given)	-66*	-4	-9	0	4
O=C(CSc1cccc[n+]1[O-])N1CCCCCC1	-34*	0	1	1	3
O=S(=O)(NCCNc1nccc(C(F)(F)F)n1)c1ccccc1	3	-10	-1	0	0
CCCn1c(N)c(N(CCOC)C(=O)c2ccccc2)c(=O)[nH]c1=O	-36*	0	0	3	5
CC1(c2ccc3c(c2)OCCO3)NC(=O)N(CC(=O)c2ccc[nH]2)C1=O (stereo not given)	8	4	·	0	7
CCOC(=O)CCC(NC(=O)CCC(=O)NC(CCC(=O)OCC)C(=O)OCC)C(=O)OCC (stereo not given)	0	31*	6	1	0
Cc1cc(OCC(=O)N2CCC(O)CC2)c2c(C)cc(=O)oc2c1	16	6	-4	1	2
CCCCc1ccc(C(=O)Nc2ccc3nc(N(CC)CC)cc(C)c3c2)cc1	9	-2	-1	0	1
CCCNC(=O)c1onc(CSc2ccccc2)c1C(=O)NCCC	1	0	7	0	2
Cc1ccc(-n2ncc3c(NCCCc4ccccc4)ncnc32)cc1	-17	0	-2	1	3
CC(=O)Nc1ccc(S(=O)(=O)N2CCN(S(=O)(=O)c3ccc(NC(C)=O)cc3)CC2)cc1	1	5	-1	0	0
CC1=NNC(=O)/C1=C\c1cn(-c2ccccc2)nc1-c1cccs1	-40*	-13	-18	2	7
CC(C)CC(=O)Nc1c2c(nn1-c1cccc(Cl)c1)CS(=O)(=O)C2	6	5	1	1	3
CCOC(=O)C1CCN(S(=O)(=O)c2c(Cl)ccc3nonc23)CC1	-35*	4	-8	3	4
C=CCn1c(COc2ccccc2F)nnc1SCC(=O)c1c[nH]c2ccccc12	-35*	13	-5	0	5
Cc1ccccc1CN(C)C(C)C(=O)Nc1ccccc1F (stereo not given)	-13	40*	-1	-1	4
